This is a sample that favours compounds with a hit; in the whole collection about 1.5% have one here.
CCHFV vOTU inh = CCHFV vOTU protease inhibition | Pep-AMC fluorescence | inhibition, % at 11.5 µM | 370,000 compounds, 0.55% hits | AID 651958; in the data active = inhibition above about 30%; note: 0% = vehicle wells with enzyme and 100% = no enzyme wells
SSB-PriA inh = blocks PriA binding to SSB C-terminal tail | inhibition, % at 33 µM | AlphaScreen SSBct-PriA binding, biotinylated peptide | AID 1272365 | 430,000 compounds, 0.6% hits; in the data active = inhibition mostly above about 37%, no sharp cut-off; inactive = mostly below about 20%;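 note: plate controls were negative control peptide for no effect and reference peptide for full effect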
RN4220 kill = S. aureus RN4220 growth inhibition. inhibition, % (no concentration beside the values). AID 1259311. 330,000 compounds, 0.33% hits. OD600, 16 h; in the data active = inhibition above about 85%;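 note: plate controls were untreated cells for no effect and reference antibiotic for full effect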
Sa ugtP lethal = kills S. aureus RN4220 lacking UgtP; AID 1259309; 330,000 compounds, 0.54% hits; S. aureus RN4220 ugtP deletion, OD600 growth, 16 h; growth inhibition, % (concentration not given with the values); in the data active = growth inhibition above about 68%;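 note: plate controls were untreated wells for no effect and antibiotic for full effect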
VHR inh abs = inhibitors of human VHR1 phosphatase (DUSP3). P51452. recombinant VHR phosphatase, pNPP absorbance. inhibition, % at 13.3 µM. 290,000 compounds, 0.52% hits. AID 1654; in the data active = inhibition above about 50%
Target sequence (P51452 whole entry, looked up): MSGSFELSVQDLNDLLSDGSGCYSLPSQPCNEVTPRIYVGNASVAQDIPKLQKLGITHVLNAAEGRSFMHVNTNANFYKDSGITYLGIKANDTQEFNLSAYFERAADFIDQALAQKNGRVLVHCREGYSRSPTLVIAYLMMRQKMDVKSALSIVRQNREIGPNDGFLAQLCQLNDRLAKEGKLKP
The depositor's hits bear a star; i = inactive; x = no result shown.

SMILES	CCHFV vOTU inh	SSB-PriA inh	RN4220 kill	Sa ugtP lethal	VHR inh abs
CCc1ccc2c(c1)C1(NN=C(c3ccc(C)cc3)S1)C(=O)N2 (stereo not given)	18	39	46	44	22
COC1=C(c2ccccc2)C(=O)c2ccccc2C1=O	22	-14	57	57	-8
CCOC(=O)C1=C(C)N[C@@]2(O)c3ccccc3C(=O)[C@@]12O	22	-8	1	6	0
O=C(Nc1nccs1)C1CCCN(c2ccc(-c3cccs3)nn2)C1 (stereo not given)	x	10	x	x	x
CCN1CCCc2cc(CCNC(=O)c3ccc(OC)c(OC)c3)ccc21	x	64*	x	x	x
C/C(=N\NC(=O)c1cc(C)nc2ccccc12)c1ccccn1	7	x	x	x	x
O=C(N/N=C/c1c(O)ccc2ccccc12)c1ccc[n+](CCO)c1	10	x	x	x	10
O=C(c1cc2ccccc2o1)N1CCC(Oc2cnccn2)CC1	x	0	x	x	x
Cc1cccc(NC2C=CS(=O)(=O)C2)c1C (stereo not given)	x	-6	x	x	x
CCOC(=O)c1c(NC(=O)c2c(N)n(CCCOC)c3nc4ccccc4nc23)sc2c1CCCC2	-2	9	-9	26	-4
O/N=C\c1ccc(-c2cc(Cl)ccc2Cl)o1	x	-1	x	x	x
CN(C)S(=O)(=O)N1CCC(CSc2nccn2C)CC1	x	1	x	x	x
Cc1ccc(-n2ccc(-c3nn(-c4ccccc4)ccc3=O)n2)cc1	0	5	1	-1	19
C=C1CCN(c2ccc(C(=O)NCc3ccccc3)cc2[N+](=O)[O-])CC1	10	13	-1	4	9
C=CCn1cnc2c(c1=O)c1nc3ccccc3nc1n2/N=C/c1cccc(OC)c1OC	-11	x	x	x	101*
O=C(CCCc1nc2ccccc2s1)Nc1ccccc1	-5	14	2	3	13
CCc1cccc2sc(N(CCN3CCOCC3)C(=O)c3cccc(S(=O)(=O)CC)c3)nc12	x	5	x	x	x
Clc1cccc(-c2ccccn2)n1	x	14	x	x	x
CCOc1ccc2ccccc2c1C(=O)N1CCN(C[C@H](C)O)CC1	x	1	x	x	x
O=C(Nc1cnn(CC2CCOCC2)c1)c1ccc2ncsc2c1	x	-28	x	x	x
CCN(CC)c1ccc(/C=N/Nc2nc3ccccc3[nH]2)c(O)c1	11	x	x	x	10
NCCc1nc(-c2ccccn2)n[nH]1	x	93*	x	x	x
CCc1ccc(C2=NNC(=Nc3cccc(S(=O)(=O)N(C)C)c3)SC2)cc1	8	42*	1	17	-10
NC(N)=N/N=C/c1ccc(OCc2ccc(Cl)cc2)cc1	8	x	x	x	-2
CC1(C(=O)O)CCC(C(=O)N2CCN(Cc3ccc(F)cc3)CC2)C1(C)C (stereo not given)	x	-10	x	x	x
SMILES	CCHFV vOTU inh	SSB-PriA inh	RN4220 kill	Sa ugtP lethal	VHR inh abs
Cc1ccc(S(N)(=O)=O)cc1NC(=O)c1ccc2c3c(cccc13)CC2	8	0	17	9	57*
COc1ccc(-c2nn(CC(=O)Nc3ccc(Cl)c(Cl)c3)c(=O)c3ccccc23)cc1	9	-9	0	9	52*
CC(C)c1ccc(-n2c(-c3ccccc3)c[n+]3c2CCc2ccccc2-3)cc1	2	-1	96*	100*	22
CC1CCN(S(=O)(=O)c2ccc3c(c2)N(CC(=O)NCCCN2CC(C)CC(C)C2)C(=O)CS3)CC1 (stereo not given)	-11	-8	0	1	56*
O=C(NC(c1ccccc1)c1ccccc1)N(Cc1cnc2ccccn12)c1ccccc1	x	44*	x	x	x
Cc1oc(-c2ccc(Cl)cc2[N+](=O)[O-])cc1C(=O)Nc1cccc(F)c1	x	35*	x	x	x
COc1ccc(S(=O)(=O)Nc2ccc3c(c2)CCC(=O)N3C)c(C)c1	x	0	x	x	x
Cn1c(C(=O)N2CCC(C(=O)N3CCN(Cc4ccc5c(c4)OCO5)CC3)CC2)cc2sccc21	-1	-6	-14	-4	15
CC1c2cccc(O)c2C(O)=C2C(=O)C3(O)C(O)=C(C(N)=O)C(=O)C(N(C)C)C3C(O)C21 (stereo not given)	x	x	98*	100*	x
Clc1ccc(OCc2nc(-c3ccccn3)n[nH]2)cc1	3	64*	0	-18	-1
O=C(NC1CCN(S(=O)(=O)c2ccc(F)cc2)CC1)c1ccc(F)cc1	-6	-8	6	14	56*
CCOc1cc(C(=O)NCc2ccc(C)cc2)ccc1OCC(=O)N1CCOCC1	-15	-9	2	1	51*
Nc1cc(C(=O)O)c(N)c2c1C(=O)c1ccccc1C2=O	x	74*	4	-3	-5
O=c1c2ccccc2c(-c2ccccc2)nn1Cc1c(Cl)cccc1Cl	-3	-2	-13	96*	0
CC(C)Oc1ccc(-c2noc(CN3N=NC4C(=O)N(c5ccc(F)c(Cl)c5)C(=O)C43)n2)cc1 (stereo not given)	x	-6	x	x	x
CC1Cc2ccccc2N1C(=O)c1ccc(N2CCCC2)c([N+](=O)[O-])c1 (stereo not given)	7	46*	1	2	4
COc1cc(/C=C2\C(=O)N(c3cccc(C(=O)O)c3)N=C2C)ccc1OCc1ccccc1	-1	x	x	x	x
S=C(NN=Cc1ccccc1Cl)Nc1ccccc1	x	-8	-3	91*	x
O=C(COc1ccc(Cl)cc1)NCc1nnc2c3ccccc3c(-c3ccccc3)nn12	-9	3	-10	-16	51*
Cc1cc2cc(CNC(=S)Nc3ccc(OC(F)(F)F)cc3)ccc2[nH]1	16	58*	1	5	-7
CN(C)S(=O)(=O)c1cccc(NC(=S)NN=Cc2ccc(O)c(O)c2O)c1	x	102*	14	-3	x
Cc1c(C)c2cccnc2c2ncccc12	x	99*	93*	74	x
CN1CCN(C(CNC(=O)NCc2ccc(F)cc2)c2ccsc2)CC1 (stereo not given)	x	-4	x	x	x
CN1CCN(CCCC(=O)c2ccc(C3CCCC3)cc2)CC1	-11	7	-3	85*	4
Cc1ccc(NC(=O)C(=O)c2c[nH]c3ccccc23)cc1	8	-4	-3	7	4
SMILES	CCHFV vOTU inh	SSB-PriA inh	RN4220 kill	Sa ugtP lethal	VHR inh abs
O=C(O)CNC(=O)CC1SC(=NN=C2CSC(=O)N2)NC1=O (stereo not given)	x	95*	x	x	x
COc1ccc(Br)cc1/C=C/c1ccc2cccc(O)c2n1	19	-7	17	11	57*
CCOC(=O)N1CCN(C(=O)NC2CC(=O)N(c3ccc(OC)c(OC)c3)C2)CC1 (stereo not given)	x	-1	x	x	x
Cc1ccccc1NC(=O)Nc1cc(S(N)(=O)=O)ccc1C	10	-4	4	3	6
Cc1ccc(NC2=C(Cl)C(=O)c3ccccc3C2=O)cc1	-5	11	18	0	-9
O=Nc1ccc(NOC(=O)c2ccc(Br)cc2)cc1	x	x	x	x	13
CCN(CC)CCCNC(=O)c1nn2c(C(F)(F)F)cc(-c3ccccc3)nc2c1Cl	7	8	-1	21	60*
Cc1cc(CCNC(=O)COc2cccc3c2OC(C)(C)C3)on1	x	-19	x	x	x
